Most compounds without a hit are left out; they make up all but 3.8% or so of the library.
TrxR1 substrate: is turned over as a substrate by rat TrxR1; Potency, µM (doses to about 114 µM), without a hit: at the highest dose activity change, negative = substrate turnover; O89049; purified TrxR1 substrate turnover, NADPH consumption readout; 0.01% of 390,000 active; further: potency means the concentration at half of the fitted maximal effect; nearly all actives have a fitted effect of over 50% in size
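Rat TrxR1, dispensed at 90 nM, was prereduced with 400 uM NADPH (final) for 5 min at ~22 deg C, then incubated with compound 15 min before 400 uM selenite. A first-read NADPH fluorescence drop versus no-compound background flagged substrates.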
KAT2A inh: inhibitors of human GCN5L2 histone acetyltransferase. GCN5L2 HAT assay, ThioGlo1 CoA-SH fluorescence. Potency, µM (doses to about 58.9 µM), inactives show at the highest dose activity change, negative = inhibition, most hits filed as inhibitors. 0.21% of 390,000 active; further: potency means the concentration at half of the fitted maximal effect
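Fluorescence readout, Ex340nm/Em540nm: ThioGlo1 (50uM final) reacts with free CoA thiol released as 20nM GCN5L2 acetylates H3(1-25) peptide (75uM) using acetyl-CoA (70uM). Compound and enzyme sat 15 min beforehand; 20 min room-temperature reaction.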
rTrxR1 inhibitor: inhibitors of rat thioredoxin reductase 1; O89049; recombinant rTrxR1, NADPH fluorescence consumption, selenite substrate; Potency, µM (top dose mostly 114 µM), for the others: top-dose activity change, negative = inhibition, most hits filed as inhibitors; 1% of 390,000 active; AID 588453; further: potency means the concentration at half of the fitted maximal effect; nearly all actives have a fitted effect of over 65% in size
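Rat TrxR1 (90 nM in the dispensed reagent) was pre-reduced with 400 uM NADPH for 5 min at room temperature, then incubated with compound for 15 min. After 400 uM selenite was added, NADPH fluorescence (Ex 340/Em 450 nm) was followed for 8 min.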
VDR inh: blocks the human vitamin D receptor. 0.93% of 400,000 active. VDR-SRC2-3 peptide fluorescence polarization, 2 h. Potency, µM, for the others: max response, negative = inhibition, most hits filed as inhibitors; further: potency means the concentration at half of the fitted maximal effect
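Reagent solutions, kept cold and dark, are dispensed first; compounds are then pinned in at 23 nl, plates briefly spun, and incubated 2 h at ambient temperature. Inhibition of VDR–SRC2-3 peptide binding is read by fluorescence polarization.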
GLS inh: inhibitors of human glutaminase (GLS); O94925; GLS enzymatic activity, qHTS titration; Potency, µM (highest dose often 45.5 µM), for inactives: top-dose activity change, negative = inhibition, hits mostly inhibitors; 0.21% of 410,000 active; AID 624170; further: potency means the concentration at half of the fitted maximal effect
Target sequence (O94925 whole entry, looked up): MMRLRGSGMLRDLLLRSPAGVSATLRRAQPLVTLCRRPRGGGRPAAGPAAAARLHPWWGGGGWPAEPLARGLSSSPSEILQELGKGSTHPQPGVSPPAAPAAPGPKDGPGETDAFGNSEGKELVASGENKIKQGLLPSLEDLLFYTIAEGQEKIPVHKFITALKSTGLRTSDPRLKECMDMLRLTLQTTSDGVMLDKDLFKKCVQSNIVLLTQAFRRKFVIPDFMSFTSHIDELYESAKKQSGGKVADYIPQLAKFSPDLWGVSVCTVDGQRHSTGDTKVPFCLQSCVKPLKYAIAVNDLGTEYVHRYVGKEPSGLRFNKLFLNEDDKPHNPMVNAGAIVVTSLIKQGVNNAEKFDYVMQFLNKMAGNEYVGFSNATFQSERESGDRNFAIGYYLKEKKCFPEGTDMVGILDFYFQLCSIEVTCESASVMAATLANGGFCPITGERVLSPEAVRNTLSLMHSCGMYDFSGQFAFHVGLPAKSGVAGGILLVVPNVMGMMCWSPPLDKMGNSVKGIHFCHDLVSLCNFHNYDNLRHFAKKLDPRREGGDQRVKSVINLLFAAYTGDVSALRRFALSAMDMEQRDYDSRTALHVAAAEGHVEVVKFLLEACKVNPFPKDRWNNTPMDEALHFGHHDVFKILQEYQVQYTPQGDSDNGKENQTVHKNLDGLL
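hKGA; 45 mM KH2PO4 pH 8.2 + 0.02% Tween-20; cpd via pin tool; 1 mM Gln soln; GluOx/HRP/Amplex Red; RT 30 min; fluor. t0 & final.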
Sfp inh: inhibitors of Bacillus subtilis Sfp phosphopantetheinyl transferase; Q9F4F7; Biochemical Sfp PPTase activity, qHTS; Potency, µM, without a hit: largest response in the series, negative = inhibition, most hits filed as inhibitors; 3.5% of 310,000 active;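 further: the enzyme is Sfp with the accession as filed and its product quenches rhodamine fluorescence; potency means the concentration at half of the fitted maximal effect; 0% = enzyme reaction without inhibitor and -100% = no enzyme wells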
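After 15 min at room temperature with compound, 15 nM Sfp received 5 uM rhodamine-CoA plus 12.5 uM BHQ-2-ybbR (50 mM Hepes pH 7.6, 10 mM MgCl2). Rate came from the fluorescence difference over 30 min, ex 525/em 598 nm.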
Sfp inh conf: confirmation of Bacillus subtilis Sfp PPTase inhibitors; shares compounds with Sfp inh; Sfp PPTase enzymatic assay, qHTS titration; Potency, µM (titrated, usually from 114 µM), for the others: top-dose activity change, negative = inhibition, most hits filed as inhibitors; 79% of 380 active; AID 2701;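 further: potency means the concentration at half of the fitted maximal effect; plate controls were uninhibited Sfp reaction for no effect and no enzyme control for full effect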
Sfp gel assay: Inhibits B. subtilis Sfp phosphopantetheinylation; purified Sfp, gel-based phosphopantetheinylation read-out; Potency, µM, hits mostly inhibitors; shares compounds with Sfp inh; 20% of 210 active; AID 2707;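 active means potency below 100 µM; inconclusive means dose-dependent response but potency above 100 µM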;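 further: band intensities scaled against SCH202676 control wells before curve fitting; potency is an IC50 for inhibitors of Sfp transfer activity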
Starred values were filed as active, the others as inactive; [ ] = another dose, or the depositor's remark. Unless noted, the call rests on the fitted dose curve; in most records, active means well fitted curve in the direction sought with a large enough effect; inconclusive means small, poorly fitted or top-dose-only effect, or another doubt; inactive means no such curve, though single readings can be large; an effect the other way counts as inactive or inconclusive. Unless noted, on the % scale 0 is the no-effect control and ±100 the full control effect.

For CCc1c(C)nc2cc(-c3cc(OC)cc(OC)c3)nn2c1N1CCCC1 the results were TrxR1 substrate 9%, KAT2A inh -8%, rTrxR1 inhibitor 24%, VDR inh 14%, GLS inh -7%, Sfp inh 16µM* and Sfp inh conf 47µM*.
Cc1ccc(OCC(=O)Nc2nc(C)c(Cl)cc2Cl)c([N+](=O)[O-])n1 was read as TrxR1 substrate 2%, KAT2A inh -1%, rTrxR1 inhibitor 36%, VDR inh -5% and GLS inh -4%.
`CC(=O)NC(=S)Nc1ccc(NC(=S)NC(=O)/C=C/c2ccco2)cc1` gave TrxR1 substrate -9%, KAT2A inh -24%, rTrxR1 inhibitor -43%, VDR inh -21%, GLS inh -5% and Sfp inh -23%.
For CCOC(=O)c1c(CC(C)C)csc1/N=C/C1C(=O)CCCC1=O the results were TrxR1 substrate 5%[57.1 µM], KAT2A inh -11%, rTrxR1 inhibitor 6%[57.1 µM], VDR inh 25%, GLS inh -17% and Sfp inh inconclusive.
CC(C)[C@H](NC(=O)OC(C)(C)C)c1nnc(S(=O)(=O)Cc2c(F)cccc2Cl)o1 was read as TrxR1 substrate 10%, KAT2A inh -2%, rTrxR1 inhibitor 0.71µM*, VDR inh inconclusive, GLS inh 11%, Sfp inh 14µM*, Sfp inh conf 30µM* and Sfp gel assay inconclusive.
`CCCCc1nc2sc3c(SCC(=O)NCc4ccco4)ncnc3c2c2c1CCC2` gave TrxR1 substrate -10%, KAT2A inh -4%, rTrxR1 inhibitor -27%, VDR inh -11%, GLS inh -17% and Sfp inh 45µM*.
Screening Cc1ccccc1/C=N/n1c(COc2ccccc2)n[nH]c1=S returned TrxR1 substrate 3%, KAT2A inh -1%, rTrxR1 inhibitor -23%, VDR inh 8%, GLS inh -12% and Sfp inh -11%.
COc1cccc(NC(=O)CSC2=C(C#N)C(c3ccco3)C3=C(CCCC3=O)N2)c1 (stereo not drawn) was read as TrxR1 substrate 0%, KAT2A inh -4%, rTrxR1 inhibitor -20%[57.1 µM], VDR inh 3%, GLS inh 20%, Sfp inh 7.9µM*, Sfp inh conf 47µM* and Sfp gel assay inactive.
`Cc1cnc(CNc2cc(-c3cccc(C#N)c3)ncn2)cn1` gave KAT2A inh -11%, VDR inh -6% and Sfp inh -2%.
O=C(Cc1ccccc1Nc1c(Cl)cccc1Cl)OCO/N=[N+](\[O-])N1CCCC1 was read as TrxR1 substrate -4%, rTrxR1 inhibitor -24%, VDR inh inconclusive, Sfp inh 22µM*, Sfp inh conf 26µM* and Sfp gel assay inconclusive.
For CCOC(=O)c1nc(NCc2ccccc2)sc1C the results were TrxR1 substrate 1%[57.1 µM], KAT2A inh -19%, rTrxR1 inhibitor -13%[57.1 µM], VDR inh 71µM*, GLS inh 5%, Sfp inh 8.9µM* and Sfp inh conf 8.3µM*.
For COc1cc2c(cc1/C=C/C(=O)O)OC(C)C2 (stereo not drawn) the results were TrxR1 substrate 306%, KAT2A inh inconclusive, rTrxR1 inhibitor -21%, VDR inh 13%, GLS inh 0% and Sfp inh 8%.
COc1cccc(NC(=O)/C=C/c2ccc([N+](=O)[O-])cc2)c1 was read as TrxR1 substrate 0%, KAT2A inh 13%, rTrxR1 inhibitor -2%, VDR inh -2%, GLS inh 26% and Sfp inh 50µM*.
Screening O=C(O)C1Nc2c(Cl)cc(Cl)c(Cl)c2C2C=CCC12 (stereo not drawn) returned TrxR1 substrate -1%, rTrxR1 inhibitor inconclusive, VDR inh inconclusive and GLS inh inconclusive.
`O=C(NNC(=O)C1CCCCC1)c1ccco1` gave TrxR1 substrate -13%, KAT2A inh -4%, rTrxR1 inhibitor -16%, VDR inh -4%, GLS inh -2% and Sfp inh 17%.
CC(C)N(C(=O)Nc1ccc2nsnc2c1)C(C)C was read as TrxR1 substrate 0%, KAT2A inh -20%, rTrxR1 inhibitor -1%, VDR inh 14µM*, GLS inh -23%, Sfp inh 4.5µM*, Sfp inh conf 24µM* and Sfp gel assay inactive.
Screening COC(=O)c1[nH]c2cc(C)ccc2c1NC(=O)CN1CCN(C(=O)c2ccco2)CC1 returned TrxR1 substrate 16%, KAT2A inh 0%, rTrxR1 inhibitor inconclusive, VDR inh 7%, GLS inh 20% and Sfp inh 50µM*.
`c1cn2cc(CSC3CCCCC3)nc2s1` gave TrxR1 substrate 2%, KAT2A inh -5%, rTrxR1 inhibitor 0%, VDR inh 4%, GLS inh 2%, Sfp inh 3.2µM*, Sfp inh conf 0% and Sfp gel assay inactive.
CCc1c(C)nc2cc(-c3ccc(OC)c(OC)c3)nn2c1N1CCCC1 was read as TrxR1 substrate 5%, KAT2A inh -17%, rTrxR1 inhibitor 11%, VDR inh -3%, GLS inh 0%, Sfp inh 6.3µM* and Sfp inh conf inconclusive.
Screening Cc1ccc(N(CC(=O)N/N=C/c2cccs2)S(C)(=O)=O)cc1Cl returned TrxR1 substrate 6%[57.1 µM], KAT2A inh -1%, rTrxR1 inhibitor 1%[57.1 µM], VDR inh 1%, GLS inh -13% and Sfp inh 12%.
Cc1ccc[n+](-c2nc([O-])sc2/C=N/Nc2ccc([N+](=O)[O-])cc2)c1 was read as TrxR1 substrate -5%, KAT2A inh -3%, rTrxR1 inhibitor -8%, VDR inh -6%, GLS inh -5% and Sfp inh -8%.
For CCn1cc(C(=O)N2CCCC(C(=O)c3ccc4ccccc4c3)C2)cn1 (stereo not drawn) the results were TrxR1 substrate -2%, KAT2A inh -1%, rTrxR1 inhibitor -13%, VDR inh 10%, GLS inh 6% and Sfp inh 2%.

High-throughput results as filed in PubChem.
